According to PubChem BioAssay (NCATS):
Inconclusive results are not listed. The source made the active and inactive calls. Calls follow the shape of the dose curve; as a rule, active = well fitted curve in the direction sought with a large enough effect; inconclusive = small, poorly fitted or top-dose-only effect, or another doubt; inactive = no such curve, though single readings can be large; an effect the other way counts as inactive or inconclusive.

What was measured:
MCC-13 = assay: qHTS assay to identify novel small-molecules to repurpose for Merkel cell carcinoma treatment (AID 1296009); details: MCC and control cell lines, CellTiter-Glo viability, 72 h; series mostly up to 46 µM; also: nearly all actives have a fitted effect of over 60% in size
How it was run: (§1)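 Cell viability measured by CellTiter-Glo following 72 hr compound treatment at 37 degree celsius, with NPC and MIPE libraries tested in 8- and 11-point concentration series.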

MKL-1 = assay: as above; details: MCC and control cell lines, CellTiter-Glo viability, 72 h; series mostly up to 46 µM
How it was run: as §1

MKL-2 = assay: as above; details: MCC and control cell lines, CellTiter-Glo viability, 72 h; series mostly up to 46 µM
How it was run: as §1

UISO = assay: as above; details: MCC and control cell lines, CellTiter-Glo viability, 72 h; series mostly up to 46 µM
How it was run: as §1

WaGa = assay: as above; details: MCC and control cell lines, CellTiter-Glo viability, 72 h; series mostly up to 46 µM
How it was run: as §1

C33A = assay: Primary qHTS to identify gynecologic anti-cancer compounds using libraries of approved drugs and bioactive compounds (AID 1345084); details: Gynecologic cancer cell panel viability, ATPlite luminescence, 48 h; series mostly up to 57.5 µM; also: nearly all actives have a fitted effect of over 55% in size
How it was run: (§2)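 Cytotoxicity screen measuring ATP content by luciferase luminescence. Each compound is applied at five concentrations for 48 h at 37 C with 5% CO2.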

CAOV3 = assay: as above; details: Gynecologic cancer cell panel viability, ATPlite luminescence, 48 h; series mostly up to 57.5 µM
How it was run: as §2

CASKI = assay: as above; details: Gynecologic cancer cell panel viability, ATPlite luminescence, 48 h; series mostly up to 57.5 µM
How it was run: as §2

Es-2 = assay: as above; details: Gynecologic cancer cell panel viability, ATPlite luminescence, 48 h; series mostly up to 57.5 µM
How it was run: as §2

HeLa = assay: as above; details: Gynecologic cancer cell panel viability, ATPlite luminescence, 48 h; series mostly up to 57.5 µM
How it was run: as §2

Hek293T = assay: as above; details: Gynecologic cancer cell panel viability, ATPlite luminescence, 48 h, control line for the selectivity index; series mostly up to 57.5 µM
How it was run: as §2

JEG-3 = assay: as above; details: Gynecologic cancer cell panel viability, ATPlite luminescence, 48 h; series mostly up to 57.5 µM
How it was run: as §2

OV90 = assay: as above; details: Gynecologic cancer cell panel viability, ATPlite luminescence, 48 h; series mostly up to 57.5 µM
How it was run: as §2

PA-1 = assay: as above; details: Gynecologic cancer cell panel viability, ATPlite luminescence, 48 h; series mostly up to 57.5 µM
How it was run: as §2

Tov-21-G = assay: as above; details: Gynecologic cancer cell panel viability, ATPlite luminescence, 48 h; series mostly up to 57.5 µM
How it was run: as §2

Tov112D = assay: as above; details: Gynecologic cancer cell panel viability, ATPlite luminescence, 48 h; series mostly up to 57.5 µM
How it was run: as §2

[1] = Drug repurposing screens with cells derived from glioblastoma tumor samples (AID 1345199); details: GBM patient neurospheres viability, ATP luminescence, 48 h; also: nearly all actives have a fitted effect of over 40% in size
How it was run: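 Primary testing used CD133+ neurospheres from four GBM patients, seven concentrations, 48 h exposure and ATP-based viability; confirmation added three slower-growing patient lines.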

SKOV3 = assay: Primary qHTS to identify gynecologic anti-cancer compounds using libraries of approved drugs and bioactive compounds (AID 1345084); details: Gynecologic cancer cell panel viability, ATPlite luminescence, 48 h; series mostly up to 57.5 µM; also: nearly all actives have a fitted effect of over 55% in size
How it was run: as §2

NIH3T3 = assay: qHTS assay to identify novel small-molecules to repurpose for Merkel cell carcinoma treatment (AID 1296009); details: MCC and control cell lines, CellTiter-Glo viability, 72 h; at 44.8 µM (top of the series) unless noted; also: nearly all actives have a fitted effect of over 60% in size
How it was run: as §1

[2] = at 45.9 µM (top of the series), tumour line B
[3] = at 45.9 µM (top of the series), tumour line D
[4] = at 46.1 µM (top of the series), tumour line C
[5] = at 46 µM (top of the series), tumour line A
[6] = at 20 µM (top of the series), tumour line C
[7] = at 21.2 µM (top of the series), tumour line B
[8] = at 21.2 µM (top of the series), tumour line D
[9] = at 21.3 µM (top of the series), tumour line A
% is scaled to controls: 0 for no effect and ±100 for the full control effect; potency is read from the fitted curve at half-maximal effect.

CCCN1CCCC[C@H]1C(=O)Nc1c(C)cccc1C
active: Potency ([1]; tumour line A) 35.5 µM
inactive: Potency (MCC-13) | Potency (MKL-1) | Potency (MKL-2) | Potency (UISO) | Potency (WaGa) | Potency (C33A) | Potency (CAOV3) | Potency (CASKI) | Potency (Es-2) | Potency (HeLa) | Potency (Hek293T) | Potency (JEG-3) | Potency (OV90) | Potency (PA-1) | Potency (Tov-21-G) | Potency (Tov112D) | activity, negative = cell killing [1, 2] -11.5% | activity, negative = cell killing [1, 3] -25.5% | activity, negative = cell killing [1, 4] -6.18%

Cc1ccc(Nc2c(F)cccc2Cl)c(CC(=O)O)c1
inactive: Potency (MCC-13) | Potency (MKL-1) | Potency (MKL-2) | Potency (UISO) | Potency (WaGa) | Potency (C33A) | Potency (CAOV3) | Potency (CASKI) | Potency (Es-2) | Potency (HeLa) | Potency (Hek293T) | Potency (JEG-3) | Potency (OV90) | Potency (PA-1) | Potency (SKOV3) | Potency (Tov-21-G) | Potency (Tov112D) | activity, negative = cell killing [1, 2] -6.28% | activity, negative = cell killing [1, 3] -3.08% | activity, negative = cell killing [1, 5] -32.8% | activity, negative = cell killing [1, 4] -3.92%

CN=C(NC#N)Nc1ccc(C2=NNC(=O)CC2C)cc1 (configuration not stated)
inactive: Potency (MCC-13) | Potency (MKL-1) | Potency (MKL-2) | Potency (UISO) | Potency (WaGa) | Potency (C33A) | Potency (CAOV3) | Potency (CASKI) | Potency (Es-2) | Potency (HeLa) | Potency (Hek293T) | Potency (JEG-3) | Potency (OV90) | Potency (PA-1) | Potency (SKOV3) | Potency (Tov-21-G) | Potency (Tov112D) | activity, negative = cell killing [1, 2] -9.56% | activity, negative = cell killing [1, 3] 17.5% | activity, negative = cell killing [1, 5] -26.1% | activity, negative = cell killing [1, 4] -22.3%

CC1(C)O[C@@H]2C[C@H]3[C@@H]4C[C@H](F)C5=CC(=O)CC[C@]5(C)[C@H]4[C@@H](O)C[C@]3(C)[C@]2(C(=O)CO)O1
inactive: Potency (MCC-13) | Potency (MKL-1) | Potency (MKL-2) | Potency (UISO) | Potency (WaGa) | Potency (C33A) | Potency (CASKI) | Potency (Es-2) | Potency (HeLa) | Potency (Hek293T) | Potency (JEG-3) | Potency (OV90) | Potency (PA-1) | Potency (SKOV3) | Potency (Tov-21-G) | Potency (Tov112D) | activity, negative = cell killing [1, 6] -16.9% | activity, negative = cell killing [1, 7] -8.1% | activity, negative = cell killing [1, 8] -28% | activity, negative = cell killing [1, 9] -15.3%

CCCCCC=CCC=CCCCCCCCC(=O)OCC
inactive: Potency (MCC-13) | outcome (NIH3T3) | Potency (UISO) | Potency (C33A) | Potency (CASKI) | Potency (Es-2) | Potency (HeLa) | Potency (Hek293T) | Potency (JEG-3) | Potency (OV90) | Potency (PA-1) | Potency (SKOV3) | Potency (Tov-21-G) | Potency (Tov112D) | activity, negative = cell killing [1, 2] -5.69% | activity, negative = cell killing [1, 3] -29.1% | activity, negative = cell killing [1, 4] -8.48%
active: Potency (MKL-2) 15 µM

CC1(C)O[C@@H]2C[C@H]3[C@@H]4CCC5=CC(=O)CC[C@]5(C)[C@@]4(F)[C@@H](O)C[C@]3(C)[C@]2(C(=O)CCl)O1
inactive: Potency (MCC-13) | Potency (MKL-1) | Potency (MKL-2) | Potency (UISO) | Potency (WaGa) | Potency (C33A) | Potency (CAOV3) | Potency (CASKI) | Potency (Es-2) | Potency (HeLa) | Potency (Hek293T) | Potency (JEG-3) | Potency (PA-1) | Potency (SKOV3) | Potency (Tov-21-G) | Potency (Tov112D) | activity, negative = cell killing [1, 6] -1.51% | activity, negative = cell killing [1, 7] -4.88% | activity, negative = cell killing [1, 8] 2.26% | activity, negative = cell killing [1, 9] 3.38%

C=CCc1ccc(O)c(OC)c1
inactive: Potency (MCC-13) | Potency (MKL-1) | Potency (MKL-2) | Potency (UISO) | Potency (WaGa) | Potency (C33A) | Potency (CAOV3) | Potency (CASKI) | Potency (Es-2) | Potency (HeLa) | Potency (Hek293T) | Potency (JEG-3) | Potency (OV90) | Potency (PA-1) | Potency (Tov-21-G) | Potency (Tov112D) | activity, negative = cell killing [1, 2] -13.4% | activity, negative = cell killing [1, 3] 1.72% | activity, negative = cell killing [1, 5] -22.5% | activity, negative = cell killing [1, 4] 5.7%

NCCCC[C@H](N[C@@H](CCc1ccccc1)C(=O)O)C(=O)N1CCC[C@H]1C(=O)O
inactive: Potency (MCC-13) | Potency (MKL-1) | Potency (MKL-2) | Potency (UISO) | Potency (WaGa) | Potency (C33A) | Potency (CAOV3) | Potency (CASKI) | Potency (Es-2) | Potency (HeLa) | Potency (Hek293T) | Potency (JEG-3) | Potency (OV90) | Potency (PA-1) | Potency (SKOV3) | Potency (Tov-21-G) | Potency (Tov112D) | activity, negative = cell killing [1, 6] 16.9% | activity, negative = cell killing [1, 7] -0.103% | activity, negative = cell killing [1, 8] -3.03% | activity, negative = cell killing [1, 9] 10.9%

COc1cc(C=C2CCC/C(=C\c3ccc(O)c(OC)c3)C2=O)ccc1O
inactive: Potency (Es-2) | Potency (Hek293T) | Potency (OV90)
active: Potency (MCC-13) 26.6 µM | Potency (MKL-1) 4.22 µM | Potency (MKL-2) 2.99 µM | Potency (UISO) 21.1 µM | Potency (WaGa) 5.31 µM

O=C1[C@H]2CCCC[C@H]2C(=O)N1CCCCN1CCN(c2nsc3ccccc23)CC1
active: Potency (UISO) 10.6 µM
inactive: Potency (MCC-13) | Potency (MKL-1) | Potency (C33A) | Potency (CAOV3) | Potency (CASKI) | Potency (Es-2) | Potency (HeLa) | Potency (JEG-3) | Potency (PA-1) | Potency (SKOV3) | Potency (Tov-21-G) | Potency (Tov112D)

CCCCC(CC)CN=C(N)NC(N)=NCCCCCCN=C(N)NC(N)=NCC(CC)CCCC (configuration not stated)
active: Potency (MCC-13) 10.6 µM | Potency (MKL-1) 1.33 µM | Potency (MKL-2) 1.88 µM | Potency (UISO) 1.88 µM | Potency (WaGa) 2.66 µM | Potency (HeLa) 17.8 µM | Potency (OV90) 20 µM | Potency (PA-1) 10 µM | Potency (Tov-21-G) 17.8 µM

O=S1(=O)c2cccc3cccc(c23)N1CCCN1CCN(c2ccc(F)cc2)CC1
inactive: Potency (MCC-13) | Potency (MKL-1) | Potency (UISO) | Potency (C33A) | Potency (CASKI) | Potency (Es-2) | Potency (HeLa) | Potency (Hek293T) | Potency (JEG-3) | Potency (OV90) | Potency (PA-1) | Potency (SKOV3) | Potency (Tov-21-G) | Potency (Tov112D) | activity, negative = cell killing [1, 2] -28.9%
active: Potency ([1]; tumour line A) 12.6 µM
